In PubChem BioAssay AID1159580 (chemical genetic matrix, 2015):
Among all 5,500 compounds or so, about 2,000 (36%) were called active. Another 18% or so got no clear call; they are omitted. No stated cut-off is given here; in the data, active means normalized growth mostly below about 0.91 (no sharp cut-off); inconclusive means no clear call, values can overlap the other calls; inactive means mostly above about 0.92. Some of the results follow.

Test: chemical genetic growth profiling, strain panel (AID 1159580);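 further: tested at 20 µM; growth read once vehicle control cultures reached saturation at 30 °C; 1 = growth at the plate median or of vehicle wells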
Conditions: growth OD

Measured: normalized growth

CCCCCC1C(=O)CCC1CC(=O)OC (stereo unspecified)
inactive: S. cerevisiae deletion strains, locus YJR043C, strain POL32, stronger effect = lower value 0.991 | S. cerevisiae deletion strains, locus YJR066W, strain TOR1, stronger effect = lower value 0.982 | S. cerevisiae deletion strains, locus YJR075W, strain HOC1, stronger effect = lower value 1.01 | S. cerevisiae deletion strains, locus YKL009W, strain mrt4, stronger effect = lower value 0.914 | S. cerevisiae deletion strains, locus YKL068W, stronger effect = lower value 0.952 | S. cerevisiae deletion strains, locus YKL085W, strain MDH1 (second series), stronger effect = lower value 0.96 | S. cerevisiae deletion strains, locus YKL085W, strain MDH1, stronger effect = lower value 0.96 | S. cerevisiae deletion strains, locus YKL160W, strain elf1, stronger effect = lower value 0.988 | S. cerevisiae deletion strains, locus YKR001C, strain vps1, stronger effect = lower value 0.951 | S. cerevisiae deletion strains, locus YKR026C, strain gcn3, stronger effect = lower value 0.976 | S. cerevisiae deletion strains, locus YKR091W, strain srl3, stronger effect = lower value 0.982 | S. cerevisiae deletion strains, locus YLL001W, strain dnm1, stronger effect = lower value 0.983 | S. cerevisiae deletion strains, locus YLL026W, stronger effect = lower value 0.981 | S. cerevisiae deletion strains, locus YLL041C, strain sdh2, stronger effect = lower value 0.982 | S. cerevisiae deletion strains, locus YLR027C, strain aat2, stronger effect = lower value 0.983 | S. cerevisiae deletion strains, locus YLR039C, strain RIC1, stronger effect = lower value 1.03 | S. cerevisiae deletion strains, locus YLR058C, strain SHM2, stronger effect = lower value 1 | S. cerevisiae deletion strains, locus YLR102C, strain apc9, stronger effect = lower value 0.956 | S. cerevisiae deletion strains, locus YLR113W, strain HOG1, stronger effect = lower value 0.942 | S. cerevisiae deletion strains, locus YLR221C, strain rsa3, stronger effect = lower value 0.985 | S. cerevisiae deletion strains, locus YLR258W, strain gsy2, stronger effect = lower value 0.981 | S. cerevisiae deletion strains, locus YLR262C, strain YPT6 (second series), stronger effect = lower value 1.02 | S. cerevisiae deletion strains, locus YLR262C, strain YPT6, stronger effect = lower value 1.05 | S. cerevisiae deletion strains, locus YLR268W, strain sec22, stronger effect = lower value 0.956 | S. cerevisiae deletion strains, locus YLR320W, strain mms22, stronger effect = lower value 0.97 | S. cerevisiae deletion strains, locus YLR330W, strain CHS5, stronger effect = lower value 0.97 | S. cerevisiae deletion strains, locus YLR342W, strain FKS1 (second series), stronger effect = lower value 1.08 | S. cerevisiae deletion strains, locus YLR342W, strain FKS1, stronger effect = lower value 0.984 | S. cerevisiae deletion strains, locus YLR357W, strain rsc2, stronger effect = lower value 0.947 | S. cerevisiae deletion strains, locus YLR370C, strain arc18, stronger effect = lower value 0.978 | S. cerevisiae deletion strains, locus YLR371W, strain rom2, stronger effect = lower value 0.958 | S. cerevisiae deletion strains, locus YLR384C, strain iki3, stronger effect = lower value 0.961 | S. cerevisiae deletion strains, locus YLR418C, strain cdc73, stronger effect = lower value 1.02 | S. cerevisiae deletion strains, locus YML016C, strain PPZ1, stronger effect = lower value 0.975 | S. cerevisiae deletion strains, locus YML032C, strain rad52, stronger effect = lower value 0.983 | S. cerevisiae deletion strains, locus YML120C, strain ndi1, stronger effect = lower value 0.994 | S. cerevisiae deletion strains, locus YML124C, strain tub3, stronger effect = lower value 0.941 | S. cerevisiae deletion strains, locus YMR058W, strain fet3, stronger effect = lower value 0.992 | S. cerevisiae deletion strains, locus YMR078C, strain ctf18, stronger effect = lower value 0.945 | S. cerevisiae deletion strains, locus YMR125W, strain sto1, stronger effect = lower value 0.971 | S. cerevisiae deletion strains, locus YMR129W, stronger effect = lower value 0.973 | S. cerevisiae deletion strains, locus YMR205C, strain PFK2, stronger effect = lower value 0.969 | S. cerevisiae deletion strains, locus YMR223W, strain ubp8, stronger effect = lower value 0.981 | S. cerevisiae deletion strains, locus YMR231W, strain pep5, stronger effect = lower value 0.97 | S. cerevisiae deletion strains, locus YMR263W, strain SAP30, stronger effect = lower value 1.02 | S. cerevisiae deletion strains, locus YMR307W, strain GAS1, stronger effect = lower value 1.24 | S. cerevisiae deletion strains, locus YNL067W, strain RPL9B, stronger effect = lower value 1.03 | S. cerevisiae deletion strains, locus YNL071W, strain lat1, stronger effect = lower value 0.988 | S. cerevisiae deletion strains, locus YNL153C, strain GIM3, stronger effect = lower value 1.02 | S. cerevisiae deletion strains, locus YNL183C, strain NPR1, stronger effect = lower value 0.928 | S. cerevisiae deletion strains, locus YNL209W, strain ssb2, stronger effect = lower value 0.983 | S. cerevisiae deletion strains, locus YNL233W, strain BNI4, stronger effect = lower value 1.04 | S. cerevisiae deletion strains, locus YNL248C, strain rpa49, stronger effect = lower value 0.967 | S. cerevisiae deletion strains, locus YNL250W, strain rad50, stronger effect = lower value 0.945 | S. cerevisiae deletion strains, locus YNL271C, strain bni1, stronger effect = lower value 0.937 | S. cerevisiae deletion strains, locus YNL298W, strain CLA4, stronger effect = lower value 0.966 | S. cerevisiae deletion strains, locus YNL307C, strain MCK1, stronger effect = lower value 0.97 | S. cerevisiae deletion strains, locus YNL322C, strain KRE1 (second series), stronger effect = lower value 0.981 | S. cerevisiae deletion strains, locus YNL322C, strain KRE1, stronger effect = lower value 0.988 | S. cerevisiae deletion strains, locus YNR049C, strain mso1, stronger effect = lower value 0.987 | S. cerevisiae deletion strains, locus YNR052C, strain pop2, stronger effect = lower value 0.978 | S. cerevisiae deletion strains, locus YOL012C, strain htz1 1.15 | S. cerevisiae deletion strains, locus YOL147C, strain pex11, stronger effect = lower value 0.965 | S. cerevisiae deletion strains, locus YOR001W, strain rrp6, stronger effect = lower value 0.977 | S. cerevisiae deletion strains, locus YOR061W, strain CKA2, stronger effect = lower value 0.99 | S. cerevisiae deletion strains, locus YOR069W, strain VPS5, stronger effect = lower value 0.978 | S. cerevisiae deletion strains, locus YOR070C, strain gyp1, stronger effect = lower value 0.972 | S. cerevisiae deletion strains, locus YOR080W, strain dia2, stronger effect = lower value 0.974 | S. cerevisiae deletion strains, locus YOR083W, strain WHI5, stronger effect = lower value 0.986 | S. cerevisiae deletion strains, locus YOR106W, strain vam3, stronger effect = lower value 1.03 | S. cerevisiae deletion strains, locus YOR136W, strain idh2, stronger effect = lower value 0.973 | S. cerevisiae deletion strains, locus YOR144C, strain elg1, stronger effect = lower value 0.963 | S. cerevisiae deletion strains, locus YOR184W, strain ser1, stronger effect = lower value 0.921 | S. cerevisiae deletion strains, locus YOR231W, strain MKK1, stronger effect = lower value 0.977 | S. cerevisiae deletion strains, locus YOR265W, strain rbl2, stronger effect = lower value 0.981 | S. cerevisiae deletion strains, locus YOR270C, strain vph1, stronger effect = lower value 0.997 | S. cerevisiae deletion strains, locus YOR290C, strain snf2, stronger effect = lower value 1 | S. cerevisiae deletion strains, locus YOR316C, strain cot1, stronger effect = lower value 0.952 | S. cerevisiae deletion strains, locus YPL051W, strain arl3, stronger effect = lower value 0.991 | S. cerevisiae deletion strains, locus YPL055C, strain LGE1, stronger effect = lower value 1 | S. cerevisiae deletion strains, locus YPL078C, strain atp4, stronger effect = lower value 0.975 | S. cerevisiae deletion strains, locus YPL106C, strain sse1, stronger effect = lower value 0.999 | S. cerevisiae deletion strains, locus YPL240C, strain hsp82, stronger effect = lower value 0.969 | S. cerevisiae deletion strains, locus YPL241C, strain CIN2, stronger effect = lower value 0.977 | S. cerevisiae deletion strains, locus YPL256C, strain CLN2, stronger effect = lower value 0.97 | S. cerevisiae deletion strains, locus YPR119W, strain clb2, stronger effect = lower value 0.939 | S. cerevisiae deletion strains, locus YPR141C, strain kar3, stronger effect = lower value 0.944 | S. cerevisiae deletion strains, locus YPR163C, strain tif3, stronger effect = lower value 0.963 | S. cerevisiae deletion strains, locus YPR167C, strain met16, stronger effect = lower value 0.959 | S. cerevisiae deletion strains, strain wtn01, stronger effect = lower value 0.962 | S. cerevisiae strains, strain wild type, stronger effect = lower value 1
